Laboratory results published in PubChem BioAssay.
The source made the active and inactive calls.

Experiments:
[1] = E. coli DRC41 culture turbidity changes, primary screen, E. coli filamentation inducer project, strain DRC41, OD650, 48 h (AID 1152);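 also: E. coli MC1000 strain DRC41 lacking acrAB efflux pump and sulA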; conditions: E. coli DRC41 (acrAB sulA), higher = more signal, called active from +8 up or from −8 down
[2] = small-molecule binders of probe aLefty1, primary screen, biochemical, small-molecule microarray, 635/667 nm fluorescence (AID 1153); conditions: higher = more signal;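 also: score merges spot fluorescence with signal-to-noise ratio from the scanned slide images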
[3] = PSAC antagonists in infected red cells, primary screen, cell-based, P. falciparum Indochina, OD700, 1 h (AID 1154); conditions: P. falciparum Indochina infected RBC osmotic lysis, higher = more signal, called active from +8 up or from −8 down
[4] = PSAC antagonists in infected red cells, primary screen, cell-based, P. falciparum Indochina, OD700, 2 h (AID 1155);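 also: lysis reports solute entry through the parasite surface anion channel PSAC; channel blockers reduce lysis of infected cells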; conditions: P. falciparum Indochina infected erythrocytes, osmotic lysis OD700; higher = more signal, called active from +8 up or from −8 down
[5] = osmotic lysis modulators in infected erythrocytes, primary screen, PSAC antagonist project, cell-based, P. falciparum Indochina, OD700, 3 h (AID 1156); conditions: higher = more signal, called active from +8 up or from −8 down
[6] = PSAC antagonists in infected red cells, primary screen, cell-based, P. falciparum Indochina, OD700, 18 h (AID 1157); conditions: P. falciparum Indochina infected erythrocytes, osmotic lysis OD700, 18 h; higher = more signal, called active from +8 up or from −8 down
[7] = modulators of S6 phosphorylation in cells, primary screen, cell-based, A549, cytoblot, luminescence, serum-stimulated (AID 1158); conditions: A549 phospho-S6 cytoblot, 5 h, higher = more signal;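 also: serum-stimulated A549 lung adenocarcinoma cells; signal is phosphorylated S6 detected by cytoblot immunostaining with HRP secondary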
[8] = target: NADPH oxidase 2 (Homo sapiens) (UniProt P04839); experiment: NOX2-dependent H2O2 signal modulators, primary screen, NOX inhibitor project, cell-based, HEK293-NOX2, PMA-stimulated, Amplex Red fluorescence (AID 1159); conditions: 45 min, higher = more signal, called active from +8 up or from −8 down; also: test concentration not given here
Chain of NADPH oxidase 2 (Homo sapiens) (P04839 whole entry, looked up): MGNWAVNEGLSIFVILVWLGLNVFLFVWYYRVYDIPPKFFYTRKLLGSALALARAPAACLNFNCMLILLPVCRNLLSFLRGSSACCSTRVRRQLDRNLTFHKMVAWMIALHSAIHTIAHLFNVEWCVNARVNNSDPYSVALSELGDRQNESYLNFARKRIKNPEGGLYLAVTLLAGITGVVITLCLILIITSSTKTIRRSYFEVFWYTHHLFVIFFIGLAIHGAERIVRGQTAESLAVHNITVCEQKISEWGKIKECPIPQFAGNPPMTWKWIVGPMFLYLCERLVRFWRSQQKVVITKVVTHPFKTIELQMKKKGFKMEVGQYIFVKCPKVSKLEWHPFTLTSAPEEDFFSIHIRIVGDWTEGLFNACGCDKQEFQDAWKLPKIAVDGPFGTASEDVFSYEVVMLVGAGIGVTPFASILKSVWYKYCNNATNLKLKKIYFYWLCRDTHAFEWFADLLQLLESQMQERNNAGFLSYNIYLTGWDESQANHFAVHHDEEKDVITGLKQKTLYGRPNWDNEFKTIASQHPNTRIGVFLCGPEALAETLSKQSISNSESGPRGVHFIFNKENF

[9] = target: NADPH oxidase 4 (Homo sapiens) (UniProt Q9NPH5); experiment: NOX4-dependent H2O2 signal modulators, primary screen, NOX inhibitor project, cell-based, HEK293-NOX4, tetracycline-induced, Amplex Red fluorescence (AID 1160); conditions: 45 min, higher = more signal, called active from +8 up or from −8 down
Chain of NADPH oxidase 4 (Homo sapiens) (Q9NPH5 whole entry, looked up): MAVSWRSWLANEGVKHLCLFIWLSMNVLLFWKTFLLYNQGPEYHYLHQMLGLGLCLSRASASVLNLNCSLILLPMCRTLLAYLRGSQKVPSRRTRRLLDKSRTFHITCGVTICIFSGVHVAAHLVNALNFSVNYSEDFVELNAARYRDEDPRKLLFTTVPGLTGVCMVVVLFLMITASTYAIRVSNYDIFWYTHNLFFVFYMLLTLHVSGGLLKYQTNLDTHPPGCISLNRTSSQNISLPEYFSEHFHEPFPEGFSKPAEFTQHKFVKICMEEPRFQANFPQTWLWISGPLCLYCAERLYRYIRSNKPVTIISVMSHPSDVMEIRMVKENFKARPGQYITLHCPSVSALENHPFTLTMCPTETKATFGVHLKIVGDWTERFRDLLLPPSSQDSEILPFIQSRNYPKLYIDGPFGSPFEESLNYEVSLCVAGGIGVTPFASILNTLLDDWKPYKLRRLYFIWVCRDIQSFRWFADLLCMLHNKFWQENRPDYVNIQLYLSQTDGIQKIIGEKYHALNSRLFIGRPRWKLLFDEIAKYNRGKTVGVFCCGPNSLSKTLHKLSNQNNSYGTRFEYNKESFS

[10] = target: NADPH oxidase 5 (Homo sapiens) (UniProt Q96PH1); experiment: NOX5-dependent H2O2 signal modulators, primary screen, NOX inhibitor project, cell-based, HEK293-NOX5, Amplex Red fluorescence (AID 1161); conditions: HEK293-NOX5, ionomycin, 45 min, higher = more signal
Chain of NADPH oxidase 5 (Homo sapiens) (Q96PH1 whole entry, looked up): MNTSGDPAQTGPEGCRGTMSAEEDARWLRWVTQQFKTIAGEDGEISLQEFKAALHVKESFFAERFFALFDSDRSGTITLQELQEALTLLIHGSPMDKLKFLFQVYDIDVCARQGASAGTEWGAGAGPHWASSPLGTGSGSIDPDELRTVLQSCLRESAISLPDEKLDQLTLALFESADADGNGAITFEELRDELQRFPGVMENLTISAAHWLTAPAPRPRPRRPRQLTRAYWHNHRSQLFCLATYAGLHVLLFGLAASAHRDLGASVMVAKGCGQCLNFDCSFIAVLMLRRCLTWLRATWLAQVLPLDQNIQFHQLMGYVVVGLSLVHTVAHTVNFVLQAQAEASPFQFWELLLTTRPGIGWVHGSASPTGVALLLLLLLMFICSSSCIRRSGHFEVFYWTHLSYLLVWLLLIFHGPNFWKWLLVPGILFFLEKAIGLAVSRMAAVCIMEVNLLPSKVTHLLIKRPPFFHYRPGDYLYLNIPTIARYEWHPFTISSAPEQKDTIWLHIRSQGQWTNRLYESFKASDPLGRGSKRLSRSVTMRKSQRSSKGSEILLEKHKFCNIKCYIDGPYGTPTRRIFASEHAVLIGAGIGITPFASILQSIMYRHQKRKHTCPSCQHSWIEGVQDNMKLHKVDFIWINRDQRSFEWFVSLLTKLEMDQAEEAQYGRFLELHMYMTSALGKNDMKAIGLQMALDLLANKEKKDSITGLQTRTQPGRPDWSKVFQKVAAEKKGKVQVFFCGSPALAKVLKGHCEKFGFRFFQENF

| SMILES | z-score [1] | composite z-score [2] | z-score [3] | z-score [4] | z-score [5] | z-score [6] | z-score [7] | z-score [8] | z-score [9] | z-score [10] |
| --- | --- | --- | --- | --- | --- | --- | --- | --- | --- | --- |
| C=CC[C@]1(C(=O)OC)N=C(c2ccc(OCCCO)cc2)O[C@H]1c1ccccc1CN=[N+]=[N-] | 0.919 (inactive) | 0.419 | 21.2 (active) | 4.18 (inactive) | 1.7 (inactive) | 0.786 (inactive) | 0.363 | -3.18 (inactive) | -0.411 (inactive) | -2.23 |
| C=CCC(OC(C)=O)[C@@H]1[C@@H](N(Cc2ccc(-c3ccccc3)cc2)C(=O)c2ccc(-c3ccccc3)cc2)c2cc(OCCCO)ccc2N1C(=O)Cc1ccc(OC)cc1 (stereo not given in full) | -0.685 (inactive) | 0.149 | 0.572 (inactive) | -0.402 (inactive) | -0.501 (inactive) | -0.184 (inactive) | -0.192 | -1.56 (inactive) | 1.2 (inactive) | 1.41 |
| O=C(CS)NCCCCCNC(=O)[C@H]1C[C@H]2C(=O)N[C@@H](Cc3ccccc3)C(=O)N2[C@H]1c1ccc(O)cc1 | 0.956 (inactive) | 0.0371 | 6.87 (inactive) | -0.29 (inactive) | -1.1 (inactive) | -1.95 (inactive) | 0.263 | 0.99 (inactive) | -0.205 (inactive) | 0.0913 |
| COC(=O)[C@@]1(Cc2ccccc2CN=[N+]=[N-])N=C(c2ccc(OCCCO)cc2)O[C@H]1c1ccccc1N=[N+]=[N-] | -0.55 (inactive) | 0.495 | 26.8 (active) | 16.8 (active) | 1.76 (inactive) | 2.33 (inactive) | 0.166 | -1.2 (inactive) | 1.25 (inactive) | 0.841 |
| CN1CCC(CCCO)=CC1C1CC1 (stereo not given) | 1.08 (inactive) | -0.0984 | -0.369 (inactive) | -1.58 (inactive) | -1.01 (inactive) | -1.9 (inactive) | 0.591 | 0.575 (inactive) | -0.0075 (inactive) | 0.0296 |
| C=CCC(OC(C)=O)[C@@H]1[C@@H](N(Cc2cc3ccccc3o2)C(=O)c2ccc(C)cc2)c2cc(OCCCO)ccc2N1C(=O)c1ccc2ccccc2n1 (stereo not given in full) | 3.08 (inactive) | -0.007 | 0.834 (inactive) | 0.345 (inactive) | -0.629 (inactive) | 0.432 (inactive) | 0.469 | 0.12 (inactive) | 0.589 (inactive) | 1.51 |
| COC(=O)[C@@]1(Cc2ccc(OC)cc2)[C@H]2c3cc(C(=O)N(C)C)n(Cc4ccc(C)c(F)c4F)c3C[C@H]2CN1C(=O)c1ccccc1 | -1.37 (inactive) | 0.187 | 1.76 (inactive) | -0.0758 (inactive) | 0.571 (inactive) | 0.788 (inactive) | 0.0141 | -0.795 (inactive) | -0.522 (inactive) | 3.23 |
| C=CCNC(=O)[C@H]1[C@@H]2C(=O)O[C@@H](c3ccccc3)[C@@H](c3ccccc3)N2[C@@H](c2ccccc2OCCO)[C@]12C(=O)N(C(=O)OCCOC)c1ccc(C#CCNC(N)=O)cc12 | 1.8 (inactive) | 0.178 | 2.13 (inactive) | -0.0443 (inactive) | 0.391 (inactive) | -1.3 (inactive) | 1.78 | 1.76 (inactive) | 1.35 (inactive) | -0.971 |
| COCCOC(=O)N1C(=O)[C@@]2(c3cc(C#CC4=CCCCC4)ccc31)[C@H](C(=O)NC[C@H](O)c1ccccc1)[C@H]1C(=O)O[C@H](c3ccccc3)[C@H](c3ccccc3)N1[C@@H]2c1ccccc1OCCO | -0.499 (inactive) | 0.705 | 3.23 (inactive) | 1.95 (inactive) | -0.032 (inactive) | 1.78 (inactive) | -0.178 | 1.53 (inactive) | 0.911 (inactive) | 1.2 |
| CO[C@H]1COC(=O)CC=C[C@H](C)COC(=O)[C@@H](OCc2ccccc2)C=C[C@@H]1C | -0.168 (inactive) | -0.338 | 0.733 (inactive) | -1.13 (inactive) | -0.858 (inactive) | -2.2 (inactive) | 1.27 | 0.837 (inactive) | -0.234 (inactive) | 0.164 |
| O=C1O[C@@H](c2ccccc2)[C@@H](c2ccccc2)N2[C@@H](c3ccc(O)cc3)[C@]3(C(=O)Nc4ccccc43)[C@@H](C(=O)N3CCN(c4ncccn4)CC3)[C@H]12 | 3.11 (inactive) | -0.263 | 2.76 (inactive) | -0.363 (inactive) | 0.541 (inactive) | -1.54 (inactive) | 2.51 | 0.142 (inactive) | -0.0244 (inactive) | 1.51 |
| [N-]=[N+]=Nc1ccccc1C[C@@]1(C(=O)N2CCOCC2)N=C(c2ccc(OCCCO)cc2)O[C@@H]1c1ccccc1N=[N+]=[N-] | 1.94 (inactive) | 0.241 | 29.9 (active) | 27.6 (active) | 3.13 (inactive) | 4.27 (inactive) | 2.07 | 0.781 (inactive) | 0.516 (inactive) | -0.745 |
| Cc1ccc(N2C(=O)c3ccccc3[C@](C)(C(=O)NCC(C)C)[C@@H]2c2ccc(CO)cc2)nc1 | -0.262 (inactive) | -0.147 | 1.84 (inactive) | 0.707 (inactive) | 1.26 (inactive) | 0.937 (inactive) | -0.0528 | 0.253 (inactive) | -0.657 (inactive) | -1.63 |
| O=C1OCC=C[C@H]2OC34C=CCN(Cc5ccccc5)C(=O)[C@H]3N(CCCCCO)C(=O)[C@@H]4[C@@H]12 (stereo not given in full) | 2.14 (inactive) | -0.44 | 1.52 (inactive) | -0.426 (inactive) | -0.912 (inactive) | -1.34 (inactive) | 1.19 | 2.15 (inactive) | 0.352 (inactive) | 1.51 |
| C=C(CCCC)/C(=C/C[C@@H](OC(=O)c1ccncc1)c1ccc(CO)o1)c1cnc2ccccc2c1 | 0.583 (inactive) | 0.569 | 7.06 (inactive) | 0.843 (inactive) | 1.17 (inactive) | 0.0867 (inactive) | -0.349 | 0.194 (inactive) | -0.546 (inactive) | -0.634 |
| O=C(NCc1ccccc1)[C@@]1(Cc2ccccc2)COC(c2ccc(OCCCO)cc2)=N1 | -0.65 (inactive) | 0.205 | 29.5 (active) | 21.2 (active) | 3.61 (inactive) | 3.89 (inactive) | 0.366 | -3.55 (inactive) | -0.556 (inactive) | -2.81 |
